Sm TGR inh – inhibitors of Schistosoma mansoni thioredoxin glutathione reductase; purified TGR, DTNB reduction, TNB absorbance 405 nm; AID 485364; Potency, µM (titrated, usually from 114 µM), inactives show top-dose activity change, negative = inhibition, hits mostly inhibitors; 3% of 360,000 active; Q962Y6; note: nearly all actives have a fitted effect of over 60% in size
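Kinetic colorimetric format: TGR-catalysed, NADPH-driven DTNB reduction monitored via TNB absorbance. Enzyme dispensed at 20 nM; compound exposure 15 min at room temperature before reaction start.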
Giardia FBPA inh – inhibitors of Giardia lamblia fructose-1,6-bisphosphate aldolase | purified Giardia FBPA | Potency, µM (top dose mostly 59.6 µM), without a hit: at the top dose activity, negative = inhibition, most hits filed as inhibitors | A8B2U2 | 0.71% of 290,000 active; note: nearly all actives have a fitted effect of over 55% in size
Target sequence (A8B2U2 whole entry, looked up): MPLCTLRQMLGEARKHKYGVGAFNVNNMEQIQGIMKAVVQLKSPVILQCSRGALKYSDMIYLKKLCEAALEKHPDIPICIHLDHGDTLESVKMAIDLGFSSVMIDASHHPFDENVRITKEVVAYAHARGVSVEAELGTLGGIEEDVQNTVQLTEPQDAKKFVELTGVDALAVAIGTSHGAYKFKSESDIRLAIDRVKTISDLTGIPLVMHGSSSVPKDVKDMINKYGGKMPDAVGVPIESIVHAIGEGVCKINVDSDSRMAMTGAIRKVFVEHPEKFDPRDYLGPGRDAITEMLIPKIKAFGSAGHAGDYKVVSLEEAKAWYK
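40 nM FBPA preincubated 10 min at RT with compound (up to 57.5 uM final), then substrate plus GAPDH/TPI/NAD/arsenate coupling and diaphorase/resazurin added. Fluorescence read after 20 min at RT, 525/598 nm.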
AmpC inh detg – blocks E. coli AmpC beta-lactamase in detergent assay | AmpC hydrolysis of nitrocefin, absorbance 480 nm, 0.01% Triton | Potency, µM (doses to about 114 µM), without a hit: top-dose activity change, negative = inhibition, hits mostly inhibitors | 0.041% of 370,000 active;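 note: 0% = no-compound wells and -100% = no-enzyme wells; nearly all actives have a fitted effect of over 25% in size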
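20 mM phosphate pH 7.0 + 0.01% (detergent screen) or 0.0001% Triton X-100; 5.3 nM AmpC reagent; cpd preinc 15 min RT; nitrocefin (800 uM stock) to start; A480 q20 s × 4 min; Activity was normalised to no-enzyme and no-compound control wells.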
AmpC inh no detg – inhibitors of E. coli AmpC beta-lactamase without detergent. AmpC nitrocefin hydrolysis, absorbance 480 nm, 0.0001% Triton. 0.52% of 330,000 active. P00811. Potency, µM (doses to about 57.1 µM), for inactives: at the top dose activity change, negative = inhibition, most hits filed as inhibitors. AID 485341;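 note: plate controls were no compound for no effect and no enzyme for full effect; nearly all actives have a fitted effect of over 20% in size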
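AmpC (5.3 nM in the dispensed reagent) in 20 mM phosphate pH 7.0 with 0.01% (detergent screen) or 0.0001% Triton X-100 was preincubated with compounds for 15 min at room temperature. Nitrocefin was then added from an 800 uM solution, and hydrolysis was followed at 480 nm.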
* hit, by the source's call; ? = inconclusive; . = no result given; ! = not confirmed by another sample; [ ] = dose if it differs, or a comment. An excerpt weighted towards active compounds, which were near 3.6% of everything screened. Calls come from the whole dose curve; as a rule, active = well fitted curve in the direction sought with a large enough effect; inconclusive = small, poorly fitted or top-dose-only effect, or another doubt; inactive = no such curve, though single readings can be large; an effect the other way counts as inactive or inconclusive. Unless noted, % is set by controls: 0 for no effect and ±100 for the full control effect; potency is the fitted concentration of half-maximal effect.

SMILES	Sm TGR inh	Giardia FBPA inh	AmpC inh detg	AmpC inh no detg
Cc1cc(C)n2nc(S(=O)(=O)N(C)Cc3ccccc3)nc2n1	-20%	10%	?	-10%
N#CC1=C2SCN(c3ccccc3)CN2C(=O)CC1c1cccs1 (stereo not given)	?	?	-2%	-39%
CCNC(=S)N(Cc1ccco1)Cc1cc2cc3c(cc2[nH]c1=O)OCCO3	-24%	4%	-12%	-34%
O=[N+]([O-])c1cccc(S(=O)(=O)N2CN(c3ccc(Br)cc3)c3nc4ccccc4nc32)c1	.	.	.	-25%
Cc1ccc(CN2CCC(Oc3cccc(C(=O)NCc4cccnc4)c3)CC2)o1	32µM*	.	4%	24%
C[n+]1cccc2cccc([O-])c21	50µM*	0.45µM*	-6%	-7%
O=C(c1ccco1)N1CCN(/C(=N/S(=O)(=O)c2cccs2)c2ccccc2Cl)CC1	-32%	3%	6%	7.1µM*
CCN(CC(=O)Nc1ccccc1OC)C(=O)CCOc1ccc(C(C)(C)C)cc1	3%	.	?	188%
Cc1cccc([C@@H]2[C@@H]3C(=O)N(Cc4ccccc4)C(=O)[C@@H]3[C@]3(CC(C)C)C(=O)N(c4cccc(F)c4)C(=O)N23)c1	1%	.	-1%	28%
COc1ccc(Cl)cc1NC(=O)c1cn(C2CCCC2)c(=O)c2c1c1ccccc1n2C	5%	.	14%	.
COc1ccc(N2C(N)=C(C#N)C(c3cccnc3)C3=C2CC(C)(C)CC3=O)cc1 (stereo not given)	10µM*	-26%	-2%	-3%
Cc1ccc2c(C(=O)CN3CCCCC3)c(C)[nH]c2c1	20µM*	-2%	-14%	-2%
CCOc1ccc(S(=O)(=O)N(C)CC(=O)NC2CCCC2)cc1	4%	4%	-2%	1%
Cc1[nH]c2ccccc2c1/C=N/Nc1ccc(F)cc1F	50µM*	-12%	?	-28%
COc1ccc(OC)c(C2=NO[C@@](CC(=O)O)(C(=O)Nc3ccc4c(c3)OCCO4)C2)c1	13µM*	-9%	-9%	-18%
CCN(CC)C(=S)SSC(=S)N(CC)CC	-32%	18µM*!	?	?
CCc1ccc(CNC(=O)c2ccc(CS(=O)(=O)Cc3cccc(C)c3)o2)cc1	8%	.	3%	.
COC(=O)CN(C)C1CC(=O)N(c2ccc(Cl)cc2)C1=O (stereo not given)	6.3µM*	-6%	?	-12%
O=C1c2ccccc2-c2onc3c(N4CCN(CCO)CC4)cc(N4CCN(C(=O)c5ccco5)CC4)c1c23	3.5µM*	-24%	-11%	185%
CCOC(=O)/C=C/S(=O)(=O)c1ccc(NC(C)=O)cc1	0.32µM*	-1%	?	-14%
Cc1nc(NC(=O)c2ccccc2)sc1Cc1ccc2c(c1)OCO2	-8%	1%	1%	-35%
CCOC(=O)C1(CCc2ccccc2)CCN(C(=O)C2CCOCC2)CC1	8%	2%	4%	139%
CC(C)N1CCC(N2CCN(Cc3ccc(-c4ccccc4Cl)o3)CC2CCO)CC1 (stereo not given)	8%	?	2%	41%
NS(=O)(=O)c1ccc(-c2ccc(/C=C3\SC(=S)N(C4CCS(=O)(=O)C4)C3=O)o2)cc1 (stereo not given)	1%	-13%	0%	-25%
CC1=C(C#N)C(=O)NC(=O)/C1=C\c1ccc(-c2ccc(C)cc2[N+](=O)[O-])o1	8.9µM*	?	-1%	-40%
SMILES	Sm TGR inh	Giardia FBPA inh	AmpC inh detg	AmpC inh no detg
Cc1ccc(C2CC(c3ccco3)n3ncnc3N2)cc1 (stereo not given)	-30%	0%	-5%	5%
COCCCNC(=O)c1sc2nc3n(c(=O)c2c1C)CCC3	11µM*	.	25%	.
Cc1ccc(N=Nc2ccc(O)cc2)c(Br)c1	0%	0%	-15%	?
CN1CCN(c2cc(N3CCN(C(=O)c4ccco4)CC3)c3c4c(onc24)-c2ccccc2C3=O)CC1	10µM*	-27%	-2%	99%
NC(=O)C1CCN(C(=O)c2ccco2)CC1	-12%	-1%	1%	-12%
CCOC(=O)C1(CCOC)CCN(Cc2ccccc2-c2ccco2)CC1	35µM*	-11%	1%	0%
CCOc1ccc(/C(O)=C2/C(=O)C(=O)N(CCN(CC)CC)C2c2cccs2)cc1 (stereo not given)	22µM*	3%	?	18%
Cc1ccc(-n2ncc3c(NCc4ccco4)ncnc32)c(C)c1	40µM*	-13%	?	-24%
CCSc1sccc1C1C(C#N)=C(N)N(c2cccnc2)C2=C1C(=O)CC(C)(C)C2 (stereo not given)	-20%	-21%	-8%	34%
Cc1cc(C)n(-c2nc3ccccc3nc2Nc2cccc(C)c2C)n1	0%	.	-1%	.
CCOC(=O)C(=O)Nc1cc(C)on1	3%	5%	-4%	11%
CC(=O)N(\C=C/C=C/C=C1\Sc2ccccc2C1=O)c1ccccc1	16µM*	-26%	-8%	?
Cc1ccc(C2/C(=C(\O)c3c(C)nc4ccccn34)C(=O)C(=O)N2CCN(C)C)o1 (stereo not given)	32µM*	-24%	-7%	-7%
COCCCNC(=O)c1ccc([N+](=O)[O-])cc1	-2%	3%	-3%	8%
CN1CCN(Cc2nc3ccccc3c(=O)n2CC#N)CC1	5%	4%	-7%	-19%
CCN(CC)c1nc2cc(C)ccc2cc1/C=C(\C#N)C(N)=O	2%	-9%	0%	31%
CC1(C)CC(=O)C2=C(C1)N(c1cccnc1)C(N)=C(C#N)C2c1cccs1 (stereo not given)	50µM*	?	-7%	-17%
Cc1ccc(C)c(NC(=O)CSc2c(C)cnc3c2c(=O)n(C)c(=O)n3C)c1	1%	.	3%	.
O=C(Nc1ccccc1F)c1ccc(Cn2cc(Cl)cn2)cc1	10%[57.1 µM]	3%	-2%	-9%
O=C(COc1cc(F)ccc1[N+](=O)[O-])Nc1ccc(N2CCCCC2)cc1	-11%	.	?	1%
COc1ccc(N2C(=O)N3[C@@H]4c5ccccc5OC[C@@H]4[C@@H](c4ccccc4)[C@@]3(C)C2=O)cc1	.	.	.	8%
COC(=O)c1cccc(NC(=S)Nc2cccc(Cl)c2Cl)c1	45µM*	-16%	7%	-23%
COc1ccc(C(CCN2CCCCC2)c2c(O)cc(OC)cc2OC)cc1 (stereo not given)	40µM*	?	2%	-1%
Cc1cccc(N(C(=O)c2snc(C(N)=O)c2N)C(C(=O)NCC2CCCO2)c2c[nH]c3ccccc23)c1 (stereo not given)	0%	.	-6%	160%
COCC(=O)N1CCC(Oc2ccc(C(=O)NC3Cc4ccccc4C3)cc2)CC1	-24%	.	-6%	76%
O=C(CCCN1C(=O)c2ccccc2C1=O)Nc1sc2c(c1C(=O)NCc1ccco1)CCC2	40µM*	-3%	-4%	-23%
O=C(NCc1ccc(F)cc1)C(=O)NCC(c1cccs1)S(=O)(=O)c1cccs1 (stereo not given)	25µM*	.	1%	.

Bioassay records (PubChem BioAssay)
